Screening data: PubChem, The Scripps Research Institute Molecular Screening Center
Shown are actives, neighbours in structure and some others; about 3.5% of the full set was active somewhere.
TEAD-YAP inh: TEAD-YAP interaction inhibition. HEK-TIYL cells, TEAD-Gal4/YAP UAS-luciferase luminescence. inhibition, % at 9.12 µM. 640,000 compounds, 1.4% hits. AID 1259422; in the data active = inhibition above about 32%;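 also: 0% = median of test compound wells and 100% = reference inhibitor wells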
FBW7 activator: human FBW7 E3 ligase activation, primary screen; normalized activity (activation), % at 26.1 µM; AlphaScreen FBW7–phospho-cyclin E peptide binding, activator screen; Q969H0; 650,000 compounds, 0.13% hits; in the data active = normalized activity above about 1.9%;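 also: purified mutant Fbw7 with reduced substrate affinity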
GPR151 activ: activators of human GPR151. Q8TDV0. PathHunter beta-arrestin GPR151 cells, luminescence. activation, % at 11.2 µM. 650,000 compounds, 1% hits; in the data active = activation above about 4.9%;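 also: 0% = median of compound wells and 100% = cells with positive control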
MITF inh: human MITF inhibition, primary screen | O75030 | AlphaScreen MITF homodimerization, bead proximity signal | inhibition, % at 2.6 µM | 650,000 compounds, 0.91% hits; in the data active = inhibition above about 50%;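 also: 0% = vehicle wells with protein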
GPR151 conf act: confirmation of human GPR151 activators | shares compounds with GPR151 activ | GPR151 PathHunter beta-arrestin cells, luminescence, 90 min; % of EA-reagent control over plate median | activation, % at 11.2 µM | 6,700 tested, under 10 active | AID 1508609;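 active = mean percent activation across replicates above the confirmation screen cutoff of 4.91%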
GPR119 ag: GPR119 activation, counter-screen for GPR151 activators. AID 1508611. GPR119 PathHunter beta-arrestin cells, luminescence, 90 min; 0 = compound-well median, 100 = enzyme-acceptor control. 6,700 compounds, 0.3% hits. activation, % at 11.2 µM. shares compounds with GPR151 activ;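 active = mean percent activation in the counterscreen above 29.09%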;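 also: counterscreen on off-target GPR119 to flag nonselective hits from the GPR151 activator screen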
Target sequence (Q8TDV5 whole entry, looked up): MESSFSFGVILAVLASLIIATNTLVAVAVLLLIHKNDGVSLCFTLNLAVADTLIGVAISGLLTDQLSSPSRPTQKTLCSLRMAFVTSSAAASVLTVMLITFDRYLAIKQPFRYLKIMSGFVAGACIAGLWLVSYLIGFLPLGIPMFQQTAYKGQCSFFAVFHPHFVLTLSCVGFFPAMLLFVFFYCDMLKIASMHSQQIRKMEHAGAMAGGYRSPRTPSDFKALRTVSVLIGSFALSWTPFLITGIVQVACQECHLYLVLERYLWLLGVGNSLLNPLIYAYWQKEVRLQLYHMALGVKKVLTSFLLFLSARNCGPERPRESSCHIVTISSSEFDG
* marks the source's active call; other numbers are inactive results; / = no result shown.

SMILES	TEAD-YAP inh	FBW7 activator	GPR151 activ	MITF inh	GPR151 conf act	GPR119 ag
COc1cc(/C=N\Nc2cc(C)c3ccccc3n2)ccc1O	-2	0	1	-3	/	/
COc1ccc(C(=O)CCC(=O)NCC2CC(Cc3cccc(F)c3)=NO2)cc1 (stereo not given)	3	0	1	6	/	/
COc1ccc(C2CC(=O)C3=C(C2)NC(C)=C(C(=O)OCCc2ccccc2)C3c2cccc(F)c2)cc1 (stereo not given)	14	2	0	16	/	/
Cc1cnc(-c2ccc(C(=O)N3CCN(C)CC3)cc2)nc1NCCCN1CCCC1=O	5	0	-1	-4	/	/
Cc1c(C(=O)Nc2ccc3ccccc3c2)cccc1[N+](=O)[O-]	-55	0	2	12	/	/
COC(=O)C1=C(C)NC(=O)NC1c1cc(OC)c(O)c([N+](=O)[O-])c1 (stereo not given)	-17	0	1	5	/	/
O=C(c1ccc(Cl)cc1)c1cc(NC(=O)c2cc(Br)cc(Br)c2O)ccc1Cl	7	0	8.2*	3	1	-3
O=C(OCc1cccc([N+](=O)[O-])c1)c1cc(Cl)ccc1O	19	0	7.2*	-10	0	-3
COc1ccc(S(=O)(=O)NCc2ccncc2)cc1OC	8	0	5.4*	-25	1	-6
CC1=NN(c2ccc(Cl)cc2)C(=O)/C1=C\c1ccc([N+](=O)[O-])o1	7	-1	-1	-15	/	/
CC1CN(C(=O)c2cc(C(C)C)n(-c3nc4ccccc4s3)n2)CC(C)O1 (stereo not given)	8	0	5.7*	5	1	-9
O=C1OC(c2ccc(-c3ccccc3)cc2)=N/C1=C\c1cccnc1	4	0	14*	2	-1	-5
CC(C)(C)C(=O)Nc1ccc(-c2ccc(NC(=O)C(C)(C)C)c(C(=O)O)c2)cc1C(=O)O	1	0	0	3	/	/
Cc1ncc2c(c1CNC(=O)c1ccccc1F)CCN(Cc1ccc3c(c1)CCO3)C2	-12	0	0	5	/	/
COc1ccc(CCn2c(=O)[nH]c3cc(C(=O)NCc4ccco4)ccc3c2=O)cc1OC	3	0	6.1*	9	0	-4
CCOc1cccc(CN2CCC(C(=O)NCc3ccccn3)CC2)c1O	8	0	8.7*	54*	-1	-3
CCN(CC)C(=O)c1c(NC(=O)c2ccco2)sc2c1CCC(C(C)(C)C)C2 (stereo not given)	3	0	0	0	/	/
COCCNc1oc(-c2ccccc2)nc1S(=O)(=O)c1ccc(C)cc1	-1	0	6.1*	2	0	1
CCN1CCN(C(=O)c2cc(S(=O)(=O)N3CCCCC3)c[nH]2)CC1	-6	0	-1	-1	/	/
C=CCOC(=O)C1=C(C)Nc2c(c(=O)n(C)c(=O)n2C)C1c1cc(OC)c(OC)c(OC)c1 (stereo not given)	-2	1	-1	3	/	/
CN(C)CCNC(=O)C(=O)NCC1OCCN1S(=O)(=O)c1cccs1 (stereo not given)	6	1	6.3*	-16	0	4
O=C(CCn1c(=S)[nH]c2cc3c(cc2c1=O)OCO3)NCc1cccc(Cl)c1	-1	0	-1	5	/	/
O=C(COc1ccc(Cl)cc1)Nc1ccc(Br)cn1	-15	0	1	9	/	/
CCCCCCCC/C=C\CCCCCC(=O)O	/	/	8.7*	9	0	7
CCOCCOC(=O)C1=C(C)Nc2ccc(C)cc2S1	2	0	13*	9	1	11
SMILES	TEAD-YAP inh	FBW7 activator	GPR151 activ	MITF inh	GPR151 conf act	GPR119 ag
COCCN1C(=O)C(O)=C(C(=O)c2ccc(C)o2)C1c1ccc(C(C)(C)C)cc1 (stereo not given)	7	0	7.5*	-1	0	-2
CCOC(=O)C1=CN(C(C)C)C=C(C(=O)OCC)C1c1ccc(Cl)cc1	-6	0	0	1	/	/
COc1cc(OC)c(CN2CCC(CO)(CCOc3ccccc3)CC2)c(OC)c1	11	0	5.4*	9	-1	-12
COc1cccc(CNC(=O)c2cc3ccc(-c4cn[nH]c4)cc3n2CCN(C)C)c1	1	0	-1	7	/	/
CCN1CCCC1CNS(=O)(=O)c1ccc(C(=O)Nc2ccccc2)cc1 (stereo not given)	-2	0	10*	6	0	7
O=[N+]([O-])c1ccc(NS(=O)(=O)c2ccccc2)cc1	0	0	1	2	/	/
O=c1[nH]c(N2CCCC2)nc2c1CCN(Cc1cccc3nccnc13)C2	4	0	-1	12	/	/
